This is one part of a sample in which hits are shown more often than they occur.
Lassa entry inh – Lassa virus entry inhibition | Lassa virus pseudotype entry inhibition, cell reporter | Potency, µM (series often up to 37.9 µM), for inactives: top-dose activity change, negative = inhibition, hits mostly inhibitors | 1.2% of 300,000 active; calls by dose curve; tested in HEK293 cells; further: potency means the concentration at half of the fitted maximal effect; on the % scale 0 is the no-effect control and ±100 the full control effect; nearly all actives have a fitted effect of over 50% in size
Cycloheximide cs – counter-screen for Shiga toxin inhibitors: cycloheximide protein synthesis inhibition; 12% of 300,000 active; cell reporter, cycloheximide protein synthesis inhibition counterscreen; max response, %; in the data active means max response mostly above about 13%, no sharp cut-off; inactive means mostly below about 14%; further: read at 38.3 µM for the half of the compounds with a filed dose; 0% is about no effect
Shiga inhibitor – inhibitors of Shiga toxin in Vero cells | 9.2% of 290,000 active | AID 2315 | Vero cells, Shiga toxin protein synthesis inhibition reporter | inhibition, % at 38.7 µM; in the data active means inhibition mostly above about 28%, no sharp cut-off; inactive means mostly below about 43%; further: 0% is about no effect
AMA1 RON2 block – inhibitors of Plasmodium falciparum AMA1-RON2 interaction; AID 720542; AlphaScreen AMA1-biotinylated RON2 peptide binding; Potency, µM (doses to about 58.2 µM), for the others: top-dose activity change, negative = inhibition, actives largely listed as inhibitors; 0.2% of 360,000 active; active means well fitted inhibition curve with a large enough effect; inconclusive means small, poorly fitted or top-dose-only effect; inactive means no such curve, though single readings can be large or run the other way;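 further: potency means the concentration at half of the fitted maximal effect; 0% = vehicle wells and -100% = peptide control; nearly all actives have a fitted effect of over 45% in size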
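AMA1 (3D7) with his tag at 25 nM final met compounds first, then biotinylated RON2 peptide at 25 nM; detection used donor plus acceptor beads, 10 µg/mL apiece, read by AlphaScreen after 30 min at room temperature.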
MARV entry inh – Marburg virus entry inhibition. Marburg virus pseudotyped entry inhibition, cell reporter. Potency, µM (highest dose often 37.8 µM), for the others: at the highest dose activity change, negative = inhibition, hits mostly inhibitors. 1.8% of 300,000 active; calls by dose curve; tested in HEK293 cells; further: potency means the concentration at half of the fitted maximal effect; on the % scale 0 is the no-effect control and ±100 the full control effect
Numbers without * were called inactive; ? = inconclusive; . = not tested or not shown; + = active, no number; [ ] = another dose, or the depositor's remark.

SMILES	Lassa entry inh	Cycloheximide cs	Shiga inhibitor	AMA1 RON2 block	MARV entry inh
COc1ccc(-c2nn(-c3ccccc3)cc2/C=N/NC(=O)c2ccc3c(c2)OCO3)cc1	.	14	59	.	2%
Cc1nc(N2CCN(c3ccccn3)CC2)c2c(C)c(C(=O)Nc3ccc(Br)cc3C)sc2n1	.	-2	18	13%	.
COc1cccc(-c2csc(NC(=O)Nc3ccccc3)n2)c1	.	14*	57*	-9%	.
CCCCn1c(=N)n(CC(O)COc2ccc(C)cc2)c2ccccc21 (stereo not given)	?	-5	-12	12%	?
COC(=O)c1cccc(NC(=O)c2onc3c2CCCC3)c1	?	99*	+	-23%	9.2µM*
Oc1ccc(Br)cc1/C=N/n1c(-c2ccccc2)n[nH]c1=S	.	-1	-3	142%	.
Cc1ccc(CC(=O)N/N=C/c2ccc3c(c2)OCO3)cc1	-14%	26*	43*	2%	?
COCCNC(=O)c1ccc(-n2c(SCc3ccncc3)nc3ccccc3c2=O)cc1	-4%	-6	-16	-11%	-11%[46.1 µM]
COc1cc2c(cc1OC)[C@@H]1C(=O)c3ccc4c(c3O[C@@H]1CO2)C[C@H](C(C)C)O4	?	-1	-6	-27%	7.1µM*
CSCC(=O)N1CCCC(CNC(=O)c2ccccc2Cl)C1 (stereo not given)	3%[46.1 µM]	15*	28	-10%	-2%[46.1 µM]
Cc1cc(N)n(-c2nc3ccccc3s2)n1	4%	-4	9	13%	-23%
COC(=O)c1cc2c(cc1NC(=O)c1cnn(-c3ccccc3)c1-n1cccc1)OCO2	16%[46.1 µM]	.	.	.	-6%[46.1 µM]
COc1ccc(S(=O)(=O)CCC(=O)Nc2ccc(OC)cc2OC)cc1	-1%	-2	-11	14%	25%
CCN(CC)CCOC(=O)c1ccc(NC(=O)c2cc3c(=O)n(CC)c4ccccc4c3s2)cc1	26%[46.1 µM]	.	.	.	-3%[46.1 µM]
CC(=O)c1ccc(NC(=O)CCc2nnc3ccc(N4CCC5(CC4)OCCO5)nn23)cc1	14%[46.1 µM]	47*	82*	0%	?
CN(C)c1ccncc1C(=O)Nc1ccc(F)cc1F	13%[46.1 µM]	0	2	-1%	-6%[46.1 µM]
CCCCCOC(=O)c1ccc(NC(=O)c2ccco2)cc1	-18%	36*	68*	-7%	-13%
Cc1ccc(-c2cc([C@H]3[C@H]4C=CC[C@@H](C)[C@@H]4C(=O)N3Cc3ccccc3)ccc2F)cc1	.	2	18	-1%	.
O=C(CCCSc1nnc(Nc2ccccc2F)s1)N1CCOCC1	24%[46.1 µM]	39*	59*	-5%	?
COc1cc2ccccc2cc1C(=O)N/N=C/c1ccc2c(c1)OCO2	.	4	7	17%	.
Cc1ccc(CNc2oc(-c3cccs3)nc2C#N)cc1	-7%	20	17	-27%	-2%
Cc1ccc(C2=NN(CC(=O)NCCCN(CC(C)C)CC(C)C)C(=O)CC2)cc1	4%[46.1 µM]	.	.	.	.
CCc1ccc(CN2CCCC(C(=O)Nc3ccccc3-c3ccc(OC)cc3)C2)o1 (stereo not given)	.	-2	-10	-2%	.
O=C(CSCCc1ccccn1)Nc1ccc(Br)cn1	7%	6	30	4%	10%
C=CCc1c(C)nc(SC)nc1Nc1ccc(C(C)=O)cc1	10%	46*	82*	-2%	-16%
SMILES	Lassa entry inh	Cycloheximide cs	Shiga inhibitor	AMA1 RON2 block	MARV entry inh
O=C(Cc1ccccc1[N+](=O)[O-])N1CCN(c2ccccc2F)CC1	3%	12*	14	-8%	?
Cc1cc(NC(=O)C2CCCCC2)ccc1NC(=O)c1ccccc1Cl	-11%	-2	-5	2%	4%
COc1ccc(/C=C/C(=O)Nc2cccc(F)c2)cc1S(=O)(=O)N1CCOCC1	5.6µM*	28*	52	2%	?
O=C(Nc1ccc2ncccc2c1)c1ccccc1	26%[46.1 µM]	-1	-3	7%	6%[46.1 µM]
COc1ccc2c(c1)O[C@H](c1cccc(C(F)(F)F)c1)[C@@H](O)C2=O	.	.	.	.	-33%[14.2 µM]
Fc1ccc(NC(=S)Nc2ccc(Br)cc2)cc1	?	33*	5	37%	-38%
O=C(Nc1nc2c(s1)CCCC2)c1cc2n(n1)C(C(F)(F)F)CC(C1CC1)N2 (stereo not given)	?	19*	40	-3%	?
CC(C)(C)c1ccc(C(=O)Nc2ccc(CC(=O)O)cc2)o1	2.3µM*	-12	-19	12%	?
CC1CC=CC2C1C(=O)N(Cc1ccccc1)C2c1ccc(F)c(Br)c1 (stereo not given)	.	16	32*	.	.
CN1OC[C@@H]2CN(Cc3ccc(Cl)cc3)[C@H](c3ccc(N4CCCCC4)cc3)C[C@@H]21	.	.	.	16µM*	.
Cc1nnc(NC(=O)CCN2C(=O)C3CC=CCC3C2=O)s1 (stereo not given)	.	.	.	5%	.
COc1cc(C(=O)O)cc(NC(=O)c2ccco2)c1OC	11%	-4	-10	-5%	16%
COc1cccc(NC(=O)Cn2c(=O)n(CC(=O)NCCc3ccccc3)c(=O)c3sccc32)c1	4%[46.1 µM]	.	.	.	3%[46.1 µM]
O=C(NC(=S)Nc1ccc(F)c(Cl)c1)C1CC1	?	28*	17	0%	1%[46.1 µM]
CC1=C(C)CC(C(=O)NNC(=O)c2csc(C)c2C)C(C(=O)O)C1 (stereo not given)	?	21*	79*	15%	?
CCOc1ccc(S(=O)(=O)Nc2ccc(C(=O)N/N=C(\C)c3ccc(-n4ccnc4)cc3)cc2)cc1	?	6	13	100%	11µM*
Cc1cc(-c2nnc(SCC(=O)Nc3ccc(C)c(C)c3)n2N)n[nH]1	9%[46.1 µM]	-2	-2	11%	-23%[46.1 µM]
O=C(/C=C/c1c[nH]c2ccccc12)c1ccccc1	0%	69*	115*	-3%	?
CN1CCN(C(=O)CCCN2C(=O)/C(=C/c3cccc(Br)c3)SC2=S)CC1	?	-2	-3	0%	10µM*
Cc1cc(C(=O)Cn2cnc3ccccc3c2=O)c(C)n1C1CC1	15%[46.1 µM]	.	.	0%	8%
CCc1ccc2nc(N3C(=O)C(O)=C(C(=O)c4ccco4)C3c3cccs3)sc2c1 (stereo not given)	-17%	29*	59*	-3%	?
c1ccc(COc2cccc(CN3CCc4ccccc4C3)c2)cc1	-1%[46.1 µM]	41*	105*	-1%	15%[46.1 µM]
Cc1ccccc1OCC(=O)N/N=C/c1ccc2c(c1)OCCO2	?	31*	19	-3%	1%
Cc1cc(C)cc(N2C(=O)C=CC2=O)c1	?	.	.	4%	?
C=CC[C@@H]1C=C[C@@H](Oc2ccc(OC)cc2)[C@@H](COC(=O)c2ccc(Br)cc2)O1	.	.	.	.	-4%[14.2 µM]
SMILES	Lassa entry inh	Cycloheximide cs	Shiga inhibitor	AMA1 RON2 block	MARV entry inh
C/C=C/c1ccc(OCC(=O)Nc2cc(OC)c(OC)c(OC)c2)c(OC)c1	10µM*	-2	-7	-8%	?
COC(=O)C1=C(C)NC(C)=C(C(=O)OC)C1C(=O)OCc1nnc(-c2ccccc2)o1	-2%	.	.	19%	-8%
COc1cccc(C2c3cc4c(cc3OC(C)(N3CCCC3)C2C)OCO4)c1O (stereo not given)	-21%[46.1 µM]	.	.	-21%	?
O=C(CCCn1c(=O)c2cccn2c2ccccc21)Nc1cc(C(F)(F)F)ccc1Cl	27%[46.1 µM]	.	.	.	.
CCn1ccnc1CN(C)C(=O)C1CCC(=O)N(Cc2cccc(C(F)(F)F)c2)C1 (stereo not given)	5%	26	-27	-14%	26%
Cc1ccc(NCCN(C)C)c2c(=O)c3cc(O)ccc3sc12	4µM*	.	.	-25%	?
COc1ccc(CC(=O)Nc2ccncc2Cl)cc1	.	8	-10	-11%	.
CC(C)Cn1c(=O)c2sccc2n2c(CCCC(=O)N3CCN(c4ccc(F)cc4)CC3)nnc12	-1%[46.1 µM]	.	.	.	.
O=C(N/N=C/c1cccs1)c1ccccn1	-3%	33*	111*	73%	15%
CCn1cc(CN2CCc3c([nH]c4ccccc34)C2c2ccc(F)c(OC)c2)c(C)n1 (stereo not given)	0%[46.1 µM]	3	4	-9%	?

Screening results from PubChem.
